# Screening results (PubChem)
# MCF10A rerep: DNA re-replication induction in MCF 10a cells; MCF 10A DNA re-replication, Hoechst nuclear intensity, 48 h; Potency, µM (titrated, usually from 46.1 µM), most hits filed as activators; 2.9% of 350,000 active; further: nearly all actives have a fitted effect of over 50% in size
# KB-V1 cytotox: kills drug-selected multidrug resistant KB-V1 cells | KB-V1 MDR cells viability, CellTiter-Glo, 72 h | Potency, µM (top dose mostly 46.1 µM), most hits filed as cytotoxic | 3.4% of 400,000 active | AID 1347076; further: nearly all actives have a fitted effect of over 60% in size
#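 Cytotoxicity toward P-gp-expressing KB-V1 cells was determined as loss of CellTiter-Glo luminescence after 72 h at 37 degrees C. Compounds were tested in quantitative HTS format across a concentration range, with curves fitted to normalized data.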
# HT1080 IDH1KD tx: kills HT-1080 cells with IDH1 knockdown; Potency, µM (doses to about 46.1 µM), hits mostly cytotoxic; HT-1080 IDH1 knockdown viability, ATP luminescence, 48 h; AID 686971; 2% of 360,000 active
#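 In this qHTS, HT-1080 cells depleted of IDH1 are exposed for 48 h at 37 °C to compound titrations. Toxicity is scored from CellTiter-Glo luminescence, with DMSO as full viability and medium alone as none.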
# KB-3-1 tox: KB-3-1 parental cell cytotoxicity; 1.4% of 400,000 active; KB-3-1 viability, CellTiter-Glo ATP luminescence, 72 h; Potency, µM (top dose mostly 46.1 µM), actives largely listed as cytotoxic; further: nearly all actives have a fitted effect of over 60% in size
#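 Cytotoxicity measured as CellTiter-Glo luminescence after 72 h at 37 C. Compound titrations were pinned onto drug-naive KB-3-1 parental adenocarcinoma cells grown in DMEM with 10% FBS, and normalized data fitted to concentration-response curves.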
# SW480 rereplic: induces DNA re-replication in SW480 colon adenocarcinoma cells | SW480 DNA re-replication, Hoechst DNA content imaging, 48 h | Potency, µM (titrated, usually from 46.1 µM), most hits filed as activators | 1.8% of 340,000 active | AID 624297; further: nearly all actives have a fitted effect of over 55% in size
#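 Per well, 250 cells were exposed to pinned compound for 48 hr. Nuclear DNA was visualised with Hoechst (40 min, 37 C) and total object intensity recorded by fluorescence scanning.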
# HT1080NT lethal: kills 2HG-producing HT-1080-NT fibrosarcoma cells. HT-1080-NT fibrosarcoma viability, CellTiter-Glo ATP luminescence, 48 h. Potency, µM (doses to about 46.1 µM), usual class: cytotoxic. 1.6% of 360,000 active;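 further: NT is the 2HG producing partner of a matched IDH1 knockdown line; nearly all actives have a fitted effect of over 55% in size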
#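 A 48-hour cytotoxicity screen used HT-1080-NT cells plated 2 hours before compound delivery. ATP-based CellTiter-Glo luminescence measured viability, normalized to DMSO and no-cell controls.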
# Hits are given with their value; 0 = inactive; ? = inconclusive; - = no result given. Most compounds without a hit are left out; they make up all but 7.9% or so of the library. The call rests on the fitted dose curve; in most records, active means well fitted curve in the direction sought with a large enough effect; inconclusive means small, poorly fitted or top-dose-only effect, or another doubt; inactive means no such curve, though single readings can be large; an effect the other way counts as inactive or inconclusive.
SMILES,MCF10A rerep,KB-V1 cytotox,HT1080 IDH1KD tx,KB-3-1 tox,SW480 rereplic,HT1080NT lethal
NS(=O)(=O)c1ccc(CCNC(=O)c2cc(S(=O)(=O)N3CCCCC3)ccc2Cl)cc1,-,0,0,0,-,0
CCOC1=C2CN(S(=O)(=O)c3ccc(C)cc3)C(c3ccc(C)cc3)CC2N(S(=O)(=O)c2ccc(C)cc2)C(c2ccccc2)C1 (stereo unspecified),-,?,0,3.3µM,-,0
CC1CCN(CC(=O)Nc2ccc(C(=O)N3CCCCC3)cc2)CC1,?,?,0,0,0,0
COc1ccc2[nH]c(-c3ccc(C)cc3)cc(=O)c2c1,?,?,23µM,9.2µM,?,?
CC(=O)c1cnc2nc(SCc3cccc(C)c3)nn2c1C,0,0,0,0,0,0
CCCCCCN(C(=O)CCl)c1ccccc1,?,0,?,0,9.2µM,3.66µM
Cc1ccc(NNC(=O)c2ccno2)cc1Cl,0,0,3.7µM,0,0,?
COc1cc(CCN(C(=O)c2cccc(S(C)(=O)=O)c2)C(CCc2ccccc2)c2nc3ccccc3[nH]2)cc(OC)c1 (stereo unspecified),-,?,0,0,-,0
COCCN(C(=O)c1cc(S(=O)(=O)N2CCCCC2)ccc1Cl)c1c(N)n(CC(C)C)c(=O)[nH]c1=O,0,0,0,0,0,0
COC(=O)c1cc(Nc2cc(C)c3ccc(O)cc3n2)cc(C(=O)OC)c1,15µM,0,0,0,?,0
OC(c1ccccc1)c1nc(/C=C/c2ccccc2)cs1 (stereo unspecified),-,0,0,0,-,0
CCCCn1c(N)c(N(CCOC)C(=O)CC2CCCCC2)c(=O)[nH]c1=O,0,0,0,0,0,0
CN(CCc1ccccc1)C(C(=O)Nc1ccc2c(c1)OCCO2)C1CC1 (stereo unspecified),-,0,0,0,-,0
Cc1ccc(NC(=O)CSCC(=O)N(C)CC(=O)Nc2ccccc2C(F)(F)F)cc1,?,0,0,0,0,0
CC(=O)N(CCCCl)C(C#N)c1ccccc1 (stereo unspecified),0,0,0,0,0,0
CCOC(=O)c1c(NC(=O)CSc2nc3cc(Cl)ccc3s2)sc(C(C)=O)c1C,0,-,-,-,0,-
Cc1cccc2cc3c(N)c(C(=O)N4CCc5ccccc54)sc3nc12,?,9.2µM,?,?,?,0
O=C(NCc1cccc(Cl)c1)c1cccc(OC2CCN(C(=O)C3CC3)CC2)c1,?,?,0,23µM,0,?
O=C(CNC(=O)c1ccccc1F)N/N=C/c1cc(Br)ccc1OC(=O)/C=C/c1ccco1,?,16µM,4.6µM,?,6.5µM,0
O=S(=O)(Nc1cccc(CO)c1)c1cccs1,0,0,0,0.21µM,0,0
O=C(CSc1nnc(Cc2cccs2)n1-c1ccccc1)NCc1ccc2c(c1)OCO2,0,0,0,0,0,0
CCCSCCCNC(=O)Cn1c(=O)c2cccn2c2ccccc21,0,0,0,0,0,0
O=C(COc1cccc(Cl)c1)N/N=C\c1cc2ccccc2nc1Cl,?,?,0,0,0,0
O=C(Nc1ccc(Cl)c(C(F)(F)F)c1)c1ccncc1,0,?,0,0,0,0
COc1ccc(CC(=O)NCc2ccccc2)cc1,7.31µM,0,8.2µM,?,?,?
N#C/C(=C\c1ccc2c(c1)OCCO2)C(=O)Nc1ccc(C(=O)O)cc1,0,0,0,0,0,0
COc1ccc(C2CC(c3ccc([N+](=O)[O-])cc3)=NN2C(=O)c2ccccc2)cc1OC (stereo unspecified),0,0,0,0,0,0
Cn1c(=O)c2c(nc(Cl)n2Cc2ccncc2)n(C)c1=O,0,0,0,0,?,0
Cn1c(=O)oc2cc(S(=O)(=O)N3CCCC(C(=O)N4CCN(c5cccc(Cl)c5)CC4)C3)ccc21 (stereo unspecified),-,0,-,20.6µM,-,-
O=C(NCC1CCCN(Cc2cccc(C(F)(F)F)c2)C1)c1ccc(F)cc1 (stereo unspecified),0,0,0,0,?,0
